Screening data from PubChem.
BAZ2B block = blocks human BAZ2B | Potency, µM (highest dose often 114 µM), for the others: top-dose activity change, negative = inhibition, most hits filed as inhibitors | Q9UIF8 | 4.4% of 360,000 active | AlphaScreen BAZ2B-H3K14Ac peptide displacement; also: % is scaled to controls: 0 for no effect and ±100 for the full control effect; nearly all actives have a fitted effect of over 60% in size
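Protein-peptide AlphaScreen: BAZ2B 50 nM, b-H3K14Ac 50 nM, 1x PBS pH 7.4 + 0.01% Tween-20. Preincubation 30 min RT; cpd 30 min RT (top 110 uM); beads 20 min RT, light-protected.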
G9a block = inhibitors of human histone lysine methyltransferase G9a. Q96KQ7. G9a H3K9 monomethylation, AlphaScreen, 2 h. Potency, µM (top dose mostly 102 µM), for the others: at the top dose activity, negative = inhibition, hits mostly inhibitors. 8.8% of 350,000 active. AID 504332; also: % is scaled to controls: 0 for no effect and ±100 for the full control effect; nearly all actives have a fitted effect of over 75% in size
Target sequence (Q96KQ7 913-1193 limits assumed): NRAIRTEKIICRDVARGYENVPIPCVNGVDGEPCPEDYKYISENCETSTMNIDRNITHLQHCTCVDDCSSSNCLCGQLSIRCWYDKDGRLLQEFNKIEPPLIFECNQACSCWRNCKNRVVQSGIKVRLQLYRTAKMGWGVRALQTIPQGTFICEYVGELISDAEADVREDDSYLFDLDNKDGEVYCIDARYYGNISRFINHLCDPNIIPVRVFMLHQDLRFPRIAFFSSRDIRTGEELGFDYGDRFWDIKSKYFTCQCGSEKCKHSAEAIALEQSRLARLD
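AlphaScreen detection with an anti-monomethyl H3K9 antibody quantified product after a 2 h room-temperature reaction containing 500 nM biotinylated H3K9 peptide, 20 µM SAM and 20 nM enzyme, which had been preincubated 15 min with compound.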
Sfp PPTase inh = Sfp phosphopantetheinyl transferase inhibition. Q9F4F7. Biochemical Sfp PPTase activity, qHTS. Potency, µM, for the others: largest response in the series, negative = inhibition, actives largely listed as inhibitors. 3.5% of 310,000 active. AID 1490;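 also: the enzyme is Sfp with the accession as filed and its product quenches rhodamine fluorescence; 0% = enzyme reaction without inhibitor and -100% = no enzyme wells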
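Sfp 15 nM + cpd, 15 min RT; start w/ rhodamine-CoA 5 uM, BHQ-2-YbbR 12.5 uM (final); 50 mM Hepes pH 7.6, 10 mM MgCl2, 0.01% NP-40, 0.01% BSA; read 525/598 nm at 0 and 30 min.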
JMJD2A Tudor = blocks the human JMJD2A Tudor domain. Potency, µM (titrated, usually from 114 µM), for the others: at the highest dose activity change, negative = inhibition, hits mostly inhibitors. 4.4% of 390,000 active. O75164. AlphaScreen JMJD2A-Tudor / H3K4me3 peptide binding. AID 504339; also: % is scaled to controls: 0 for no effect and ±100 for the full control effect; nearly all actives have a fitted effect of over 50% in size
HP1b chromo inh = inhibitors of HP1-beta chromodomain binding to methylated histone tails | AlphaScreen HP1-beta / biotin-H3K9me3 peptide binding | Potency, µM (series often up to 114 µM), for the others: at the highest dose activity change, negative = inhibition, actives largely listed as inhibitors | 0.56% of 390,000 active | AID 540317; also: nearly all actives have a fitted effect of over 70% in size
Target sequence (P83916 whole entry, looked up): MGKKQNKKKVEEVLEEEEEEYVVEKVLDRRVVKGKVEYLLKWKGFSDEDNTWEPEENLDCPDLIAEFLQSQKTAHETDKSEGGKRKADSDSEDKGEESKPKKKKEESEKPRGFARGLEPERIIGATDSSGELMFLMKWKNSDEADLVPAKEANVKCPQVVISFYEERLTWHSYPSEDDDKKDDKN
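Compound inhibition of the preformed complex between 50 nM HP1-beta and 50 nM biotinylated H3K9me3 peptide was read by AlphaScreen. Buffer was PBS pH 7.4 with 0.01% Tween-20. Incubations ran 30 min at room temperature, with 10 ug/mL donor/acceptor beads.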
PLK1 PBD inh = inhibitors of human PLK1 polo-box domain binding | Potency, µM, for inactives: max response, negative = inhibition, usual class: inhibitors | P53350 | Plk1 PBD binding of FITC phosphopeptide, fluorescence polarization | AID 720504 | 2.8% of 360,000 active; also: series mostly up to about 57 µM; % is scaled to controls: 0 for no effect and ±100 for the full control effect; nearly all actives have a fitted effect of over 65% in size
Active calls of the source: *; ? = inconclusive; . = not tested or not shown; ! = a repeat was not active; [ ] = another dose, or the depositor's remark. An excerpt weighted towards active compounds, which were near 12% of everything screened. Calls follow the shape of the dose curve; as a rule, active = well fitted curve in the direction sought with a large enough effect; inconclusive = small, poorly fitted or top-dose-only effect, or another doubt; inactive = no such curve, though single readings can be large; an effect the other way counts as inactive or inconclusive. Potency is read from the fitted curve at half-maximal effect.

SMILES | BAZ2B block | G9a block | Sfp PPTase inh | JMJD2A Tudor | HP1b chromo inh | PLK1 PBD inh
O=C(O)CCC1NCC2CC1CN1CCCCC21 (stereo not given) | . | . | -10% | . | . | .
C[n+]1ccc(-c2ccncc2)cc1 | -4% | 16µM* | -6% | 40µM* | 24% | 2%
COc1ccc(OC)c(C(O)C(C)N)c1 (stereo not given) | 0% | -17%[59 µM] | 14% | -11% | 48% | -1%
Cn1c(=O)c2c(nc(N/N=C/c3c(O)n(-c4ccccc4)c(=S)[nH]c3=O)n2C)n(C)c1=O | -11% | -6%[59 µM] | 79µM* | ? | -2% | 1%
COc1ccc(/C=C/C(=O)NC(=S)N2C[C@H]3C[C@H](C2)c2cccc(=O)n2C3)cc1OC | -31% | 35µM* | -18% | -20% | 22% | -11%
CCC(C)c1ccc(N2C(=O)NC(=O)/C(=C/c3cccn3CCOc3ccc(C)cc3)C2=O)cc1 (stereo not given) | -9% | 27%[59 µM] | 12% | -25% | 23% | -27%
C[C@]12CCC3C(CC[C@H]4C[C@H](OC(=O)c5cccnc5)CC[C@]34C)C1CCC2=O (stereo not given in full) | . | . | . | -21% | 29% | -4%
CC(C)C[C@H]1C(=O)N2CCCC2[C@]2(O)O[C@](NC(=O)[C@@H]3C=C4c5cccc6[nH]c(Br)c(c56)C[C@H]4N(C)C3)(C(C)C)C(=O)N12 (stereo not given in full) | . | 22µM* | 45µM* | . | . | .
CCN(CC)C(=O)c1ccc(NC(=O)c2ccc(-c3nn(C)c(=O)c4ccccc34)cc2)cc1 | ? | 3%[59 µM] | 7% | ? | -1% | 30µM*
COc1ccc(CN2CCN(c3ccccc3F)CC2)cc1O | ? | 10µM* | -15% | 3.2µM* | ? | 1%
CC(=O)O/C(=C1\CC2C3CC=C4CC(OC(C)=O)CCC4(C)C3CCC2(C)C1=O)C(F)(F)F (stereo not given) | . | . | . | -27% | 5% | -4%
CCOC(=O)N(c1ccccc1)P1(=S)OCC(C)O1 (stereo not given) | 8% | 17%[59 µM] | 8% | -11% | 28% | -7%
Cn1c2c(c3ccccc31)CCNCC2 | . | . | 3% | . | . | .
NC(=O)c1sc2nc3c(c(-c4cccs4)c2c1N)CCCC3 | -26% | 22µM* | -17% | . | . | .
C/C(=C/C=C/[C@@H](C)C(=O)O)[C@H]1CN[C@H](C(=O)O)[C@H]1CC(=O)O | -2% | ? | -11% | 56µM* | 21% | -8%
CCOC(=O)C(NC(C)=O)C(OC(C)=O)c1cccc(N(CCCl)CCCl)c1 (stereo not given) | -18% | 14µM* | 2% | -15% | 18% | -1%
CN1CCC(O)(c2ccc(Cl)cc2)C(C(=O)c2ccc(Cl)cc2)C1 (stereo not given) | -8% | 10µM* | -8% | -20% | 34% | 4.7µM*
COc1ccc(NC2CC(=O)N(C(C)C)C2=O)cc1 (stereo not given) | -27% | 22µM* | 6% | -20% | 27% | -10%
COc1ccc2c(c1)[C@@]13CCCCC1[C@@H](C2)N(C)CC3 (stereo not given in full) | . | -37%[2.33 µM] | -7% | . | . | .
O=C(Nc1ccc2c(c1)OCCO2)c1cccn(Cc2cccc([N+](=O)[O-])c2)c1=O | -25% | ? | . | ? | 20% | .
FC(F)(F)c1ccc2c(c1)N(CCCN1CCN(CCCl)CC1)c1ccccc1S2 | 40µM* | 10µM* | 50µM* | 16µM* | -16% | -6%
CC(Cc1cccc(C(F)(F)F)c1)NCCCc1ccccc1 (stereo not given) | . | 16%[59 µM] | -1% | . | . | .
COC1C(O)C(C)O[C@H](OC2CC[C@@]3(C=O)C4CC[C@]5(C)C(C6=CC(=O)OC6)CC[C@@]5(O)C4CC[C@@H]3C2)C1O (stereo not given in full) | . | -7%[2.33 µM] | 0% | . | . | .
O=C(CCl)c1ccc(Oc2ccc(C(=O)CCl)cc2)cc1 | . | ? | 50µM* | . | . | .
COC(=O)C1=Nc2ccccc2/C1=C\c1c(O)n(-c2cc(OC)ccc2OC)c(=O)[nH]c1=O | 79µM* | ? | ? | -15%[57.1 µM] | ? | 3.4µM*
SMILES | BAZ2B block | G9a block | Sfp PPTase inh | JMJD2A Tudor | HP1b chromo inh | PLK1 PBD inh
COCCCNC(=O)c1c(NC(=O)c2ccccc2Cl)n(Cc2ccccc2)c2nc3ccccc3nc12 | 11% | -46% | 16% | -2% | 23% | 14%
c1ccc2c(CCNCc3ccc4c(c3)OCO4)c[nH]c2c1 | ? | ? | 35µM* | ? | 4% | -2%
COc1ccc(N2C(=O)NC(=O)/C(=C/c3ccc4c(c3)Cc3ccccc3-4)C2=O)cc1 | 35µM* | 3.5µM* | 56µM* | . | . | .
O=C1c2ccccc2-c2c1nc1c([n+]2[O-])CCCC1 | 1% | ? | -4% | 7% | 33% | 2%
Cc1cc(C)cc(Oc2nc3ccccn3c(=O)c2/C=C(\C#N)c2nc3ccccc3s2)c1 | -18% | 3.5µM* | . | -12% | 50% | .
CCCn1cc2c3c(cccc31)C1CC(C)CN(C)C1C2 (stereo not given) | -25% | ? | 10% | . | . | .
COc1ccc(CNCCc2ccc(Cl)cc2Cl)cc1 | 9% | 25% | -2% | -2% | 22% | -6%
Cc1ccc(NC(=O)CN2C(=O)CN=C(c3ccccc3)c3ccccc32)cc1Cl | -6% | -12%[59 µM] | . | -14% | 14% | .
CCOC(=O)CNC(=O)CSP(=S)(OCC)OCC | 2% | ? | 79µM* | 13% | 20% | -10%
Cc1cc(C(=O)OCC(=O)Nc2ccccc2F)c(C)n1C1CC1 | -39% | 50µM* | . | -24% | 1% | -3%
O=C(Oc1ccccc1)N1CCC2(CC1)CN(Cc1ccncc1)C2 | . | 37%[12.7 µM] | 5% | . | . | .
CN[C@H](CC(C)C)C(=O)N[C@H]1C(=O)N[C@@H](CC(N)=O)C(=O)N[C@H]2C(=O)N[C@H]3C(=O)N[C@H](C(=O)N[C@H](C(=O)O)c4cc(O)cc(O)c4-c4cc3ccc4O)[C@H](O)c3ccc(c(Cl)c3)Oc3cc2cc(c3O[C@@H]2O[C@H](CO)[C@@H](O)[C@H](O)[C@H]2O[C@H]2C[C@](C)(N)[C@H](O)[C@H](C)O2)Oc2ccc(cc2Cl)[C@H]1O | . | 38%[12.7 µM] | . | . | . | .
CC(C)n1c(N2CCN(S(=O)(=O)c3cccc([N+](=O)[O-])c3)CC2)nc2ccccc21 | -11% | . | -2% | ? | 20% | -3%
c1ccc(-c2ccncc2)cc1 | . | . | . | -8% | 35% | -8%
OCC(CBr)(CBr)CBr | 0% | 2%[0.501 µM] | . | -17% | 27% | -15%
Cc1cccc2sc(NC(=O)c3cccn(Cc4ccccc4)c3=O)nc12 | -12% | 20%[59 µM] | . | -8% | -11% | .
O=C(O)Cn1cc(/C=C2\C(=O)NC(=O)N(c3ccc(Br)cc3)C2=O)c2ccccc21 | -4% | 56µM* | 28µM* | -9% | 9%[57 µM] | 3µM*
O=C1NC(=O)C(=CN2CCc3ccccc32)C(=O)N1 | -3% | 13µM* | -29% | -18% | 2% | -6%
Cc1ccccc1N1C(=O)/C(=C/c2ccco2)C(=O)NC1=S | 1.1µM* | 1.8µM* | 20µM* | . | . | .
COC(=O)C1=C(c2ccc(F)cc2F)C[C@@H]2CC[C@H]1N2C(=O)NCCOc1ccccc1 | 10% | 9%[2.33 µM] | . | -5% | 37% | 2%
